# High-throughput results deposited in PubChem by National Center for Advancing Translational Sciences (NCATS).
# WRN helicase inh: blocks human WRN helicase; Q14191; WRN helicase unwinding, fluorescent forked duplex, kinetic; Potency, µM (top dose mostly 114 µM), without a hit: top-dose activity change, negative = inhibition, actives largely listed as inhibitors; 360,000 compounds, 0.46% hits; AID 651768; further: potency means the concentration at half of the fitted maximal effect; on the % scale 0 is the no-effect control and ±100 the full control effect; nearly all actives have a fitted effect of over 55% in size
#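 Primary qHTS, 1536-well format. 20 nM WRN + compound, 15 min RT; start with 100 nM forked fluorophore/quencher duplex, 2 mM ATP (final); kinetic read ex 525/em 598 nm.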
# PLK1 PBD inh: blocks phosphopeptide binding to human PLK1 polo-box domain | P53350 | Plk1 PBD binding of FITC phosphopeptide, fluorescence polarization | Potency, µM, for the others: max response, negative = inhibition, actives largely listed as inhibitors | 360,000 compounds, 2.8% hits | AID 720504; further: potency means the concentration at half of the fitted maximal effect; series mostly up to about 57 µM; on the % scale 0 is the no-effect control and ±100 the full control effect; nearly all actives have a fitted effect of over 65% in size
# FEN1 inhibitor: human FEN1 inhibition. P39748. Recombinant FEN1 flap cleavage, fluorescence, 15 min. Potency, µM (doses to about 114 µM), for inactives: at the top dose activity change, negative = inhibition, actives largely listed as inhibitors. 390,000 compounds, 0.35% hits. AID 588795; further: potency means the concentration at half of the fitted maximal effect; on the % scale 0 is the no-effect control and ±100 the full control effect; nearly all actives have a fitted effect of over 65% in size
#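 Compounds are tested as a concentration series against 10 nM FEN1; after a 15 min room-temperature preincubation, 50 nM substrate starts cleavage, with plate reads at 0 and 15 min. Normalized responses are fitted by a Hill equation.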
# PI5P4K alpha inh: blocks human PI5P4K alpha kinase activity; P48426; PI5P4Kalpha enzyme, ADP-Glo luminescence, 60 min; hits give low values; max response, %; 330,000 compounds, 1.2% hits; active means max response of -50% or lower; inconclusive means between -30% and -50%; inactive means -30% or higher; further: value at the top dose of about 77 µM; on the % scale 0 is the no-effect control and ±100 the full control effect
# Target sequence (P48426 whole entry, looked up): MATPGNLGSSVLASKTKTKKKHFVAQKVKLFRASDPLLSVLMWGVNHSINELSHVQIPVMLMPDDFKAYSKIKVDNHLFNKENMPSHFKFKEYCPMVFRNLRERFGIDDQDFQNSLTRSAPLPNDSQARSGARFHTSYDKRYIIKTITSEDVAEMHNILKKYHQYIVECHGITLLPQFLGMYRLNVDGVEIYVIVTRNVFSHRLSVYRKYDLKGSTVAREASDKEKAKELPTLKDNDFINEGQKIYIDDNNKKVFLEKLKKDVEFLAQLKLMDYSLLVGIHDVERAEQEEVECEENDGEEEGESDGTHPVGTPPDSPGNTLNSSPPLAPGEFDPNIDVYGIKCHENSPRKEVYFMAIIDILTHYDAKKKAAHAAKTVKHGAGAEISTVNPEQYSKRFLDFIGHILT
#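 Enzyme plus substrate dispensed, test compounds pinned in, then ATP (5 microM final) added. After 60 min at RT, ADP-Glo reagent 1 for 45 min and reagent 2 for 30 min preceded luminescence imaging.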
# VDR inh: inhibitors of human vitamin D receptor. VDR-SRC2-3 peptide fluorescence polarization, 2 h. Potency, µM, for the others: max response, negative = inhibition, hits mostly inhibitors. 400,000 compounds, 0.93% hits; further: potency means the concentration at half of the fitted maximal effect; on the % scale 0 is the no-effect control and ±100 the full control effect
#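 Fluorescence polarization assay of small-molecule disruption of VDR binding to coregulator peptide SRC2-3. Compounds and controls pin-transferred, then read after 2 h incubation at ambient room temperature.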
# TCR act: activates T cell receptor signaling; Potency, µM (highest dose often 9.22 µM), inactives show at the highest dose activation of IL-2 secretion, usual class: activators; 330,000 tested, under 10 active; primary human leukocytes, anti-CD3, IL-2 HTRF, 48 h; further: % of control where 0% means no effect
#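 Activity was scored as IL-2 release from primary human leukocytes given only a TCR signal (a-CD3 beads) plus compound for 48 hr. Detection used a two-antibody HTRF format read at 665nm.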
# The depositor's hits bear a star; ? = inconclusive; nt = no result given; ! = a repeat was not active; [ ] = dose if it differs, or a comment. In the library only some 3.7% were active in any assay of this set; here they are far more common. Unless noted, the call rests on the fitted dose curve; in most records, active means well fitted curve in the direction sought with a large enough effect; inconclusive means small, poorly fitted or top-dose-only effect, or another doubt; inactive means no such curve, though single readings can be large; an effect the other way counts as inactive or inconclusive.
SMILES,WRN helicase inh,PLK1 PBD inh,FEN1 inhibitor,PI5P4K alpha inh,VDR inh,TCR act
COc1ccc(N2C(=O)C3CC=C(Cl)CC3C2=O)cc1 (stereo unspecified),-28%,-2%,-3%,nt,1%,0%
COc1ccc(Cl)cc1NC(=O)Cn1cnc2sc(C)c(S(=O)(=O)N3CCN(c4ccccc4OC)CC3)c2c1=O,nt,nt,-2%,nt,4%,nt
Cc1cc(C)nc(SCC(=O)N/N=C/c2cccc([N+](=O)[O-])c2)n1,-16%,21µM*,-1%,-24,79µM*,-1%[46.1 µM]
NS(=O)(=O)c1ccc(CCNC(=O)Cn2c(-c3cccs3)cc3ccccc32)cc1,nt,nt,-3%,nt,12%,nt
CCOc1ccc(C(=O)Nc2ccc3nn(-c4ccc(OC)c(Cl)c4)nc3c2)cc1,nt,nt,13%,nt,7%,nt
Cc1ccc(/C=C/C(=O)O)cc1S(=O)(=O)N(CCO)CCO,8%,-8%,-1%,-59*,15%,1%[46.1 µM]
COc1cc(OC)c(OC)cc1/C=C/c1nc2cc3ccccc3cc2c(=O)n1-c1ccccc1Br,nt,nt,13%,nt,9%,nt
O=C1C2C3C=CC(CNS(=O)(=O)c4ccccc4[N+](=O)[O-])(O3)C2C(=O)N1c1ccccc1 (stereo unspecified),?,67µM*,-3%,-14,-13%,-4%
Cc1oc(-c2ccc(Cl)cc2)nc1CS(=O)CC(=O)NCc1ccc(Cl)cc1 (stereo unspecified),nt,nt,11%,nt,-7%,nt
CC1=C(/C=C/C(C)=C\C=C\C(C)=C\C(=O)O)C(C)(C)CCC1,nt,nt,nt,nt,56µM*!,nt
O=C(N/C(=C\c1ccc(-c2ccccc2)o1)C(=O)N1CCOCC1)c1ccccc1,?,27µM*,0%,-20,8%,-2%
Cc1[nH]ncc1N=Cc1ccc([N+](=O)[O-])cc1,5%,21µM*,0%,-23,-14%,-4%
Cc1cccc(Cn2ccn(Cc3ccc(Cl)cc3)c(=O)c2=O)c1,nt,nt,22%,nt,-4%,nt
COc1cc(NC(=O)/C=C/c2ccccc2)c(C(=O)O)cc1OC,-2%,17µM*,10%,-29,?,-2%
CC(Sc1cn(CCNC(=O)c2ccccc2F)c2ccccc12)c1ccccc1 (stereo unspecified),nt,nt,-23%,nt,0%,nt
Cc1cc(C)c(-c2csc(Cc3nc(-c4cc5ccccc5oc4=O)cs3)n2)cc1C,-19%,27µM*,6%,-6,?,-1%[46.1 µM]
CCOc1ccccc1CNC(=O)Cc1ccc(NC(=O)N2CCCCc3ccccc32)cc1,nt,nt,7%,nt,14%,nt
CC(c1n[nH]c(=S)n1Cc1ccccc1)N(C)C (stereo unspecified),-4%,19µM*,11%,-20,?,-15%
COCCN(Cc1ccc(C)c(Br)c1)C(=O)Cn1cnc(S(=O)(=O)N2CCCC2)c1,1%,9.5µM*,6%,3,-18%,2%
COc1ccc(-c2nc3c(c(SCC(=O)N4CCCCC4)n2)Cc2cc(Cl)ccc2O3)cc1,nt,nt,0%,nt,89µM*,nt
COc1ccc(S(=O)(=O)N2CCC(C(=O)N[C@@H](C)C(=O)NC3CCCC3)CC2)cc1,-1%,19µM*,-3%,-22,?,9%
CCOc1ccc(C(C)=O)cc1N1C(=O)C2C3C=CC(C3)C2C1=O (stereo unspecified),-26%,-16%,1%,nt,16%,nt
CC(C)Nc1nc(NC(C)C)nc(OCCOC(=O)c2ccccc2)n1,-5%,-7%,-3%,2,-18%,-2%[46.1 µM]
CC(=O)N1CC(C)Sc2ccc(S(=O)(=O)NCc3ccc(F)cc3)cc21 (stereo unspecified),0%,-11%,-15%,0,8%,-10%
CCCC(=O)NC(c1ccc(N(C)C)cc1)c1ccc2cccnc2c1O (stereo unspecified),12%,27µM*,-7%,-22,-21%,3%
SMILES,WRN helicase inh,PLK1 PBD inh,FEN1 inhibitor,PI5P4K alpha inh,VDR inh,TCR act
O=[N+]([O-])c1ccc2nc(NCCCO)nc(-c3ccccc3)c2c1,-28%,21µM*,7%,-11,?,1%[46.1 µM]
COc1ccc(CNC(=O)c2cnc3sc4cc(OC)ccc4n3c2=O)cc1,nt,nt,-1%,nt,11%,nt
COC(=O)/C=c1/s/c(=C(/C#N)C(=O)N2CCOCC2)n(-c2ccccc2)c1=O,7%,27µM*,1%,-15,-20%,6%
N#Cc1cc(C#N)c(SCC(=O)N2CC(=O)Nc3ccccc32)nc1N,-15%,-4%,-21%,-53*,6%,nt
c1cc2cc(CNc3nc(NCC4CC4)nc4ccsc34)ccc2o1,-1%,1%,nt,?,nt,nt
NC(=S)NCCC[C@H](N)C(=O)O,nt,nt,nt,nt,50µM*,nt
O=c1cc(-c2ccccc2Cl)oc2c([N+](=O)[O-])c(O)cc(O)c12,-9%,-27%,?,-96*,?,1%
O=[N+]([O-])c1ccc(/C=N/NC(=S)Nc2ccccc2)o1,-34%,?,-12%,-60*,-7%,16%[46.1 µM]
CN1C(=O)N(C)c2ccc(Br)c3cccc1c23,-6%,30µM*,-12%,-3,?,-6%
CCCCC/C=C\C/C=C\C/C=C\C/C=C\CCCCCC(=O)O,nt,nt,nt,nt,-1%,nt
CC(CCc1ccccc1)NC(=O)Cc1ccc([N+](=O)[O-])cc1 (stereo unspecified),-24%,30µM*,1%,-5,?,7%[46.1 µM]
C=CCNC(=O)/C(C#N)=C/c1ccc(OS(=O)(=O)c2ccc(C)cc2)c(OC)c1,-11%,?,-18%,-9,28µM*,-1%[46.1 µM]
CCN(Cc1ccccc1)C(=O)Cn1c(=O)n(-c2cccc(C)c2)c(=O)c2c1c1cc(OC)ccc1n2C,nt,nt,4%,nt,3%,nt
COc1ccc(N(C(=O)/C=C\C(=O)Nc2ccc(Cl)cc2)C(C(=O)NCc2ccco2)c2ccc(C)cc2)cc1 (stereo unspecified),nt,nt,-2%,nt,12%,nt
Cc1ccc(-c2csc3nc(-c4ccncc4)[nH]c(=O)c23)cc1,-1%,17µM*,16%,-4,-8%,3%
O=C(/C=C/c1ccc(Br)o1)NCc1ccccc1,-15%[57.1 µM],?,-26%,-9,89µM*,1%
O=C(CCN1CCN(S(=O)(=O)c2ccc(Cl)cc2)CC1)Nc1ccccc1F,-2%,-8%,7%,1,24%,1%
Clc1ccc(-c2nn3c(C4COc5ccccc5O4)nnc3s2)cc1 (stereo unspecified),2%,21µM*,10%,nt,79µM*,1%
CCc1cc2c(=O)n(Cc3ccco3)c(SCC(=O)NCC3CCCO3)nc2s1 (stereo unspecified),-5%,-10%,-1%,-2,0%,2%
C#CCOCCOCCOCCNc1nc(N2CCOCC2)nc(N2CCN(C(=O)[C@H](Cc3cc4ccccc4[nH]3)n3cc([C@@H](N)C(C)CC)nn3)CC2)n1 (stereo partly specified),-5%,-1%,17%,2,1%,-15%
Cc1ccc(NC(=O)COC(=O)c2nn(-c3ccc(Cl)cc3)cc2O)cc1,-27%,0%,9%,-6,-13%,-2%
O=C(NC1CCCC1)C(c1ccccn1)N(C(=O)c1csnn1)C1CCCCC1 (stereo unspecified),9%,27µM*,-5%,-19,?,-1%[46.1 µM]
